Eleven compounds from PubChem BioAssay can be followed below.

The structures appear in SMILES notation. The source made the active and inactive calls.

The nature of assay [1]: optical density shifts of acrAB sulA E. coli – strain DRC41, OD650, 48 h, E. coli filamentation inducer project, primary screen (AID 1152).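 Further: E. coli MC1000 strain DRC41 lacking acrAB efflux pump and sulA.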 The settings on record: higher = more signal, called active from +8 up or from −8 down.
The nature of assay [2]: probe aLefty1 binding on compound microarray – biochemical, small-molecule microarray, 635/667 nm fluorescence, primary screen (AID 1153).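 Further: score merges spot fluorescence with signal-to-noise ratio from the scanned slide images.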 The note with it: higher = more signal.
A short description of assay [3]: plasmodial surface anion channel blockers, osmotic lysis – cell-based, P. falciparum Indochina, OD700, 1 h, primary screen (AID 1154). The settings on record: P. falciparum Indochina infected RBC osmotic lysis, higher = more signal, called active from +8 up or from −8 down.
Assay [4] is described as follows: plasmodial surface anion channel blockers, osmotic lysis – cell-based, P. falciparum Indochina, OD700, 2 h, primary screen (AID 1155).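 Further: lysis reports solute entry through the parasite surface anion channel PSAC.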 The settings on record: P. falciparum Indochina infected erythrocytes, higher = more signal, called active from +8 up or from −8 down.
A short description of assay [5]: changes in parasitized red cell lysis, either direction – P. falciparum Indochina, OD700, 3 h, PSAC antagonist project, primary screen (AID 1156). The note with it: P. falciparum-infected erythrocytes, osmotic lysis, higher = more signal, called active from +8 up or from −8 down.
The nature of assay [6]: plasmodial surface anion channel blockers, osmotic lysis – cell-based, P. falciparum Indochina, OD700, 18 h, primary screen (AID 1157). The settings on record: P. falciparum Indochina infected erythrocytes, osmotic lysis OD700, 18 h; higher = more signal, called active from +8 up or from −8 down.
Assay [7] can be described thus: S6 kinase pathway phospho-S6 level changes – cell-based, A549, cytoblot, luminescence, serum-stimulated, primary screen (AID 1158).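 Further: serum-stimulated A549 lung adenocarcinoma cells; signal is phosphorylated S6 detected by cytoblot immunostaining with HRP secondary.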 The settings on record: 5 h, higher = more signal.
The target in assay [8] is NADPH oxidase 2 (Homo sapiens) (UniProt P04839). Kind of assay: compounds shifting NOX2 Amplex Red fluorescence – cell-based, HEK293-NOX2, PMA-stimulated, NOX inhibitor project, primary screen (AID 1159). Further: test concentration not given here. The note with it: 45 min, higher = more signal, called active from +8 up or from −8 down.
Sequence of NADPH oxidase 2 (Homo sapiens) (P04839 whole entry, looked up): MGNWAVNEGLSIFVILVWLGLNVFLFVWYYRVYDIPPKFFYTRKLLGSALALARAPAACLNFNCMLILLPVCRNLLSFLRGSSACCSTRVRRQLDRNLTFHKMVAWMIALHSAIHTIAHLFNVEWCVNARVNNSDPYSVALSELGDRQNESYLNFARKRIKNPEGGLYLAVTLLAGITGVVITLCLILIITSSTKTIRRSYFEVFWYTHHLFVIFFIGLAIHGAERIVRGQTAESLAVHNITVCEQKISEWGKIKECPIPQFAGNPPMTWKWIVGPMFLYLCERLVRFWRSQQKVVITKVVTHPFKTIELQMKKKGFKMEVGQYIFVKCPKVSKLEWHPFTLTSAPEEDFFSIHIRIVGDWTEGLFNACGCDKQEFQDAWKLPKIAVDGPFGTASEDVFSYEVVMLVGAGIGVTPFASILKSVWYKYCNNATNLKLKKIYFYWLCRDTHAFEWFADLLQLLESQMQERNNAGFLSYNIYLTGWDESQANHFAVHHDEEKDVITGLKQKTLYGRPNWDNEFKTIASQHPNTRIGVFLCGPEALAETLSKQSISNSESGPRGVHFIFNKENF
The target in assay [9] is NADPH oxidase 4 (Homo sapiens) (UniProt Q9NPH5). The assay can be described thus: compounds shifting NOX4 Amplex Red fluorescence – cell-based, HEK293-NOX4, tetracycline-induced, NOX inhibitor project, primary screen (AID 1160). The settings on record: HEK293-NOX4, Amplex Red H2O2 fluorescence, 45 min; higher = more signal, called active from +8 up or from −8 down.
Sequence of NADPH oxidase 4 (Homo sapiens) (Q9NPH5 whole entry, looked up): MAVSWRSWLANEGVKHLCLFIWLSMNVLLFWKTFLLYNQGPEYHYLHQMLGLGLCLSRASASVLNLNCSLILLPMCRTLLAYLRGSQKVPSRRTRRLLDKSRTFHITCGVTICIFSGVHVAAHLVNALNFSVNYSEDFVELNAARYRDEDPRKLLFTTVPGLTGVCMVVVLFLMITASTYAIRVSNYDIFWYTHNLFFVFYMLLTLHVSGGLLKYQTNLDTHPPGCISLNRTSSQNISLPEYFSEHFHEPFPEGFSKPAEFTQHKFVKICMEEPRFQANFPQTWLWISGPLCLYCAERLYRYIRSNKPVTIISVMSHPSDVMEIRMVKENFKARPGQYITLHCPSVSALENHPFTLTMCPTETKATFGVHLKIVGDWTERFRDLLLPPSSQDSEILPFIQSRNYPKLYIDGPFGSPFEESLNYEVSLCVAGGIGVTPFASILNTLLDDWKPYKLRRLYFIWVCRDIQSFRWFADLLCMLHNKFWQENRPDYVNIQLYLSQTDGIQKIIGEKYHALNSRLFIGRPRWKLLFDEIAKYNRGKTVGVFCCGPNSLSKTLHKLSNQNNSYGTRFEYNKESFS
Assay [10] deals with NADPH oxidase 5 (Homo sapiens) (UniProt Q96PH1). The assay can be described thus: compounds shifting NOX5 Amplex Red fluorescence – cell-based, HEK293-NOX5, NOX inhibitor project, primary screen (AID 1161). The settings on record: HEK293-NOX5, ionomycin, 45 min, higher = more signal.
Sequence of NADPH oxidase 5 (Homo sapiens) (Q96PH1 whole entry, looked up): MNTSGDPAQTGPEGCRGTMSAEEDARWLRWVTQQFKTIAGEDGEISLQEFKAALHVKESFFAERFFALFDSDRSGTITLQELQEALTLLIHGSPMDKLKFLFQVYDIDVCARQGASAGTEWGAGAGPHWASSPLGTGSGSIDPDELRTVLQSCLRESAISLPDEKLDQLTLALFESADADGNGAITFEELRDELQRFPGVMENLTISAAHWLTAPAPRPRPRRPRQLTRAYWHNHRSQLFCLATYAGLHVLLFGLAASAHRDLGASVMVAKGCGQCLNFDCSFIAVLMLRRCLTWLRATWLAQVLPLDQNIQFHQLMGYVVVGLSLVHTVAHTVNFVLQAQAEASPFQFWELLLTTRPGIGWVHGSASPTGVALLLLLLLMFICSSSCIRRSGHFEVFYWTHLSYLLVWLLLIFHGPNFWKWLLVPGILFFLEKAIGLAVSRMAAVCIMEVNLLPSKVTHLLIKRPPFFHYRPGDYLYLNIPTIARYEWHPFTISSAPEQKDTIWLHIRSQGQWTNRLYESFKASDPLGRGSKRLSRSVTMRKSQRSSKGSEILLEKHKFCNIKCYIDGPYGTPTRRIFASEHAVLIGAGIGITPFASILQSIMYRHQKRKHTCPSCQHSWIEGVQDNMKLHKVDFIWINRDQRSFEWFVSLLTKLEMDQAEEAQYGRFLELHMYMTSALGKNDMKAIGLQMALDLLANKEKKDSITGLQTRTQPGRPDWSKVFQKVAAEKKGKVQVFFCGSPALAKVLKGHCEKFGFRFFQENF

On to `CC(=O)N1CC(C(O)C2C=CC3C(=O)NC(=O)C3N2Nc2ccc(Cl)cc2Cl)c2ccccc21` (stereo not given), for which the z-score is -1.14 (inactive) in [1]; 3.47 (inactive) in assay [3]; 1.36 (inactive) in assay [4]; -0.0499 (inactive) in assay [5]; 1.17 (inactive) in assay [6]; -0.746 in assay [7]. The values for the z-score in assay [8], in assay [9] and in assay [10] were -0.849 (inactive), -4.86 (inactive) and -2.57, respectively. This compound showed a composite z-score in assay [2] of 0.176.
Regarding `O=C1C2C=CC(C(O)c3cccc(O)c3)N(Nc3ccccc3)C2C(=O)N1c1ccccc1` (stereo not given), the z-score in [1] was -1.09 (inactive); in [3], 6.48 (inactive); in [4], 0.214 (inactive); in [5], 0.185 (inactive); in assay [6] it was 0.115 (inactive); in assay [7], 0.109. The z-score is -3.44 (inactive) in assay [8], -6.62 (inactive) in [9] and -6.85 in assay [10]. The same compound displayed a composite z-score in assay [2] of 0.315.
On to `Cc1ccc(F)cc1S(=O)(=O)N[C@@H]1CCN(Cc2cccc3[nH]ccc23)C1`, for which the z-score in [1] is -1.41 (inactive); in [3], 1.27 (inactive); in [4], 0.137 (inactive); in [5] it was 0.0401 (inactive); in assay [6] it was 0.451 (inactive); in [7], -0.453. In addition, the results for the z-score in [8], in [9] and in assay [10] were 0.116 (inactive), -0.746 (inactive) and -0.541, respectively. This compound gave a composite z-score in assay [2] of -0.007.
Take `CCN(CC)c1ccc(N2CC=CC34O[C@@H]5C=CCCOC(=O)C5[C@H]3C(=O)N(CCO)[C@@H]4C2=O)cc1` (stereo not given in full): the z-score in [1] was 0.286 (inactive); in [3] it was 1.03 (inactive); in assay [4] it was 0.537 (inactive); in assay [5], 0.836 (inactive); in assay [6] it was 0.159 (inactive); in [7] it was -0.616. Also, the z-score in [8] is 0.697 (inactive); in assay [9], -0.513 (inactive); in [10] it was 1.11. In assay [2], this compound came in with a composite z-score of -0.155.
In the case of `CC(CO)N1C(=O)[C@@H]2[C@H]3C(=O)OCC=C[C@H]3OC23C=CCN(c2ccc(Cl)cc2)C(=O)[C@@H]13` (stereo not given in full), the z-score in [1] is 0.458 (inactive); in [3], -0.499 (inactive); in [4], -0.219 (inactive); in [5], 0.639 (inactive); in assay [6], 0.0119 (inactive); in assay [7] it was -0.172. The z-score is 0.8 (inactive) in assay [8], 0.28 (inactive) in assay [9] and 1.34 in assay [10]. The composite z-score in [2] was -0.283.
`COc1cc(CO)cc(I)c1O[C@H]1C=C(C(=O)NCCO)C[C@@H](NCC2CCCCC2)[C@@H]1O`: the z-score was 2.19 (inactive) in assay [1]; 1.35 (inactive) in assay [3]; 0.94 (inactive) in assay [4]; 0.996 (inactive) in assay [5]; 0.183 (inactive) in assay [6]; 1.06 in assay [7]. In addition, the z-score in [8] is 0.132 (inactive); in assay [9], 0.97 (inactive); in assay [10], 1.04. The compound further gave a composite z-score in [2] of -0.313.
`CCCCC(=O)N(CCN1CCOCC1)[C@@H]1CC(C(=O)NCCO)=C[C@H](Oc2c(I)cc(CO)cc2OC)[C@H]1O`: the z-score in [1] was 1.4 (inactive); in assay [3] it was 3.89 (inactive); in assay [4], 0.756 (inactive); in assay [5], 0.098 (inactive); in [6], 0.133 (inactive); in [7] it was -0.0612. The z-score in assay [8] was -0.381 (inactive); in assay [9] it was 0.577 (inactive); in assay [10], 0.613. The compound also displayed a composite z-score in assay [2] of -0.235.
`CCOC(=O)C[C@H]1[C@H](OC(=O)c2ccc(-c3ccccc3)cc2)[C@@H](NC(=O)Cc2ccc(OC)cc2)c2cc(OCCCO)ccc2N1C(=O)Cc1ccc(OC)cc1`: the z-score in assay [1] is 1.07 (inactive); in assay [3], 4.29 (inactive); in [4], 0.4 (inactive); in assay [5], 0.222 (inactive); in assay [6], 0.211 (inactive); in [7], 0.911. Also, the z-score in [8] is 0.818 (inactive); in assay [9] it was -0.868 (inactive); in assay [10], 1.52. This compound also returned a composite z-score in assay [2] of -0.0348.
`C=C(/C(=C/C[C@@H](OC(C)=O)c1ccc(OCCO)cc1)c1cc(C(=O)OC)ccc1OC)C(C)C`: the z-score in [1] is -0.2 (inactive); in assay [3] it was 8.16 (active); in [4], 1.11 (inactive); in assay [5], 1.24 (inactive); in assay [6] it was 0.774 (inactive); in [7] it was -0.219. Moreover, the z-score is -0.323 (inactive) in assay [8], -0.645 (inactive) in assay [9] and -1.87 in assay [10]. Besides, the composite z-score in [2] worked out at 0.0794.
With `O=C1O[C@H](c2ccccc2)[C@H](c2ccccc2)N2[C@H]1[C@@H](C(=O)O)[C@]1(C(=O)Nc3ccc(C#CC4(O)CCCCCC4)cc31)[C@H]2c1ccc(O)cc1`, the z-score in [1] was 2.05 (inactive); in assay [3], -0.224 (inactive); in assay [4], -0.925 (inactive); in [5], -2.31 (inactive); in [6], -1.16 (inactive); in assay [7], 1.65. Besides, the z-score in [8] is 0.867 (inactive); in assay [9], -0.353 (inactive); in [10], -1.06. The compound further came in with a composite z-score in assay [2] of 0.0355.
In the case of `CCOC(=O)C=Cc1ccccc1O`, the z-score is -0.646 (inactive) in assay [1]; 19.4 (active) in assay [3]; 2.46 (inactive) in assay [4]; 0.784 (inactive) in assay [5]; -1.43 (inactive) in [6]; 1.47 in assay [7]. In addition, the z-score is -4.38 (inactive) in assay [8], -2.24 (inactive) in assay [9] and -4.65 in assay [10]. Also, the composite z-score in assay [2] stood at 0.135.
